Assay results as given in PubChem BioAssay AID1159524 (National Center for Advancing Translational Sciences (NCATS), 2015).
The campaign covered roughly 410,000 compounds. About 5,100 (1.2%) were called active. Roughly 8% stayed inconclusive and do not appear here. This is one part of a sample in which actives are shown more often than they occur. Unmarked numbers belong to inactive results. Calls come from the whole dose curve; tested in HEK293T cells.

Assay: High Throughput Screening for Foot and Mouth Disease Virus Antivirals; note: read-out not given here; nearly all actives have a fitted effect of over 45% in size
Settings: FMDV antiviral cell-based qHTS; series mostly up to 57.9 µM; activity change, negative = inhibition: at the top concentration
% is set by controls: 0 for no effect and ±100 for the full control effect; potency is the fitted concentration of half-maximal effect.

Compound | activity change, negative = inhibition | Potency
O=C(COC(=O)c1n[nH]c2ccccc12)Nc1ccccc1Br | 54.3% | –
CC(=O)Nc1ccc(NC(=O)CC2CCCC2)cc1 | 55.7% | –
COc1ccc2c(c1)CCc1cnc(-n3ncc(C(=O)NCCN4CCOCC4)c3C)nc1-2 | -7.65% | –
CC1Cc2cc(S(=O)(=O)CCC(=O)Nc3ccc(F)c(Cl)c3)ccc2N1C(=O)C1CC1 (stereo not drawn) | -26.6% | –
CC(=O)Nc1ccc(S(=O)(=O)N2CCN(c3ccccc3)CC2)cc1 | -23.6% | –
O=C(c1ccc2c(c1)N(Cc1ccccc1)C(=O)c1ccccc1S2(=O)=O)N1CCCC1 | 3.75% | –
c1ccc2c(Nc3ccncc3)nc(-c3ccoc3)nc2c1 | 2.01% | –
O=C(COC(=O)C1(c2ccc(F)cc2)CCCC1)N1CCNC1=O | -14.5% | –
CC(=O)OC1CCC2(O)CC1(C)CCC1C2CC1(C)C (stereo not drawn) | 1.53% | –
CCN1CCN(C(=O)CCN2C(=O)c3ccccc3C2=O)CC1 | -0.0403% | –
O=C(O)C[C@@H]1NC(=O)[C@H](Cc2ccccc2)NC1=O | -7.83% | –
O=C(c1cn(CC2CCCN(Cc3cc4ccccc4s3)C2)nn1)N1CCCC1 (stereo not drawn) | -5.43% | –
Cc1ccc(/C(=C/CN2CCCC2)c2ccccn2)cc1 | 1.29% | –
CC(C)(O)CCC(O)[C@@](C)(O)C1CC[C@]2(O)C3=CC(=O)C4CC(O)C(O)C[C@]4(C)C3CC[C@]12C (stereo partly drawn) | 19% | –
CCCCOC(=O)CNc1nnc(SCC(=O)OCC)[nH]c1=O | – | 39.8 µM (active)
CCNc1ncc2ncc(=O)n(Cc3cccc(OC)c3)c2n1 | -19.5% | –
CC1CCN(S(=O)(=O)c2ccc3c(ccn3CC(=O)O)c2)CC1 | -5.95% | –
CCOC(=O)Cc1ccc(NC(=O)Nc2c[nH]c(=O)[nH]c2=O)cc1 | -3.16% | –
COc1ccc(C)cc1NC(=O)CCc1c(C)nn(-c2ccc(N3CCOCC3)nn2)c1C | 13.7% | –
Cc1ccc(S(=O)(=O)N2CCCc3cc(NS(=O)(=O)c4cc(C)ccc4C)ccc32)cc1 | 38.1% | –
CCn1cc(CN2CCC(C(=O)Nc3cccc(-c4cccc(Cl)c4)c3)CC2)cn1 | -16.3% | –
O=S(=O)(c1ccc(Br)cc1)c1nnn2c1nc(NC1CCCCCC1)c1sccc12 | -22.8% | –
c1ccc(-c2cnc(CN3CCN(c4ccccc4)CC3)o2)cc1 | 7.04% | –
COc1ccc(C(=O)N2CCC[C@@]3(CCN(C(=O)NC(C)C)C3)C2)cc1 | 1.76% | –
Cc1ccc(S(=O)(=O)c2nc(-c3ccco3)oc2SCC(=O)Nc2ccc(F)cc2)cc1 | 15.1% | –

Compound | activity change, negative = inhibition | Potency
CCOc1cccc2sc(N3CCN(C(=O)C4CC4)CC3)nc12 | -5.01% | –
COc1ccc(-c2cc(-c3ccc(F)cc3)nc3c2COc2ccccc2-3)cc1 | -12.8% | –
O=C(COc1nc2ccccc2nc1N1CCOCC1)NCC(F)(F)F | -17.8% | –
COc1ccc(CCNC(=O)COC(=O)C2CCCCC2)cc1 | -8.93% | –
CC(=O)Nc1ccc(S(=O)(=O)N2CCN(c3ccc([N+](=O)[O-])c(NCCN4CCOCC4)c3)CC2)cc1 | -4.77% | –
CCc1nc2c(OCc3cccc(OC)c3)cccn2c1N(C)C(=O)C(C)C | -16.8% | –
COc1cccc(C(=O)Nc2c3c(nn2-c2cccc(C)c2C)CS(=O)(=O)C3)c1OC | -29.6% | –
Cn1nnnc1SCCCNCc1cccc(OCc2ccc(Cl)cc2)c1 | -12.9% | –
COc1cccc(-c2nc(CS(=O)(=O)CC(=O)N3CCN(c4cc(C)ccc4C)CC3)c(C)o2)c1 | – | 20 µM (active)
COc1cccc(NC(=O)N2CCN(C(=O)c3nsc4ccccc34)CC2)c1 | 17.7% | –
CC1(C)CC(N2CCN(C(c3ccccc3)c3ccccc3)CC2)=CC(=[N+]2CCCCC2)C1 | – | 2.82 µM (active)
CC(=O)c1cc(CN2CCC(C(=O)Nc3cccc(-c4cscn4)c3)CC2)cs1 | – | 20 µM (active)
O=C(O)c1ccc(N/N=C/c2ccc3ncccc3c2)cc1 | – | 2.82 µM (active)
COc1ccccc1N1CCN(C(=O)c2ccc(Cl)c(S(=O)(=O)N3CCCC3)c2)CC1 | – | 20 µM (active)
CCOc1ccc(/C=C(\C#N)c2nc3ccccc3c(=O)[nH]2)cc1OC | 10.8% | –
COC(=O)C(c1ccccc1)N1CCCCCC1 (stereo not drawn) | -7.95% | –
CCOC(=O)C1=C(c2ccc(OC)cc2)C(=O)c2ccccc2C1=O | – | 3.55 µM (active)
CCS(=O)(=O)N1CCN(C(=O)c2cccs2)CC1 | -16.9% | –
CCOc1ccc(NC(=O)c2cn(C3CCCCC3)c(=O)c3c2c2ccccc2n3C)cc1 | -11.9% | –
Cc1nc2ccc(NC(=O)c3cccc(S(=O)(=O)N4CCOCC4)c3)cc2s1 | – | 31.6 µM (active)
Cc1ccc(NC(=O)Nc2sc3nc4n(c(=O)c3c2C)CCC(C)CC4)c(Cl)c1 (stereo not drawn) | -23.1% | –
COc1ccc(-c2nc3cnc(Oc4ccccc4)nc3n(Cc3cccs3)c2=O)cc1 | 5.33% | –
COc1ccc(-c2nn(C)c(=O)c3ccccc23)cc1NC(=O)COc1ccccc1 | – | 17.8 µM (active)
CCn1c2ccccc2c2cc(NC(=O)COc3ccc(C)cc3C)ccc21 | -14.4% | –
Cc1ccc(C(=O)COC(=O)CCCC(=O)NC2CCCCC2)cc1[N+](=O)[O-] | 0.0132% | –

Compound | activity change, negative = inhibition | Potency
Clc1cc(NC2CCCCC2)ncn1 | -9.43% | –
COc1ccc(C(C(=O)NC2CCCCC2)N(C(=O)CCl)c2ccccc2Cl)cc1 (stereo not drawn) | 6.66% | –
CCCCC/C=C\C/C=C\C/C=C\C=C\[C@H](CCCC(=O)O)OO | -15.4% [at 0.463 µM] | –
C[N+](C)(C)CCCCCNCC12CC3CC(CC(C3)C1)C2 | -8.71% | –
COc1ccc(-c2nn(C)c(=O)c3ccccc23)cc1CNC(=O)C1CCCCC1 | -10.7% | –
C#CCOc1ccccc1/C=C1/C(=O)ON=C1C | – | 39.8 µM (active)
Cc1cccc(N2CCN(C(=O)c3ccc4c(c3)CCN4S(=O)(=O)c3ccccc3)CC2)c1C | -17.5% | –
CCCCn1c(N)c(N(CCOC)C(=O)c2cccc(S(=O)(=O)N(C)c3ccccc3)c2)c(=O)[nH]c1=O | -10.4% | –
CSc1ccc(CCNC(=O)c2ccc3c(c2)nc2n3CCOC2)cc1 | -16.6% | –
CCc1ccc(-c2nn(-c3ccccc3)cc2CSC(=N)N)cc1 | – | 39.8 µM (active)
O=C(c1ccco1)N(Cc1nc2ccccc2c(=O)[nH]1)C1CCCC1 | -1.37% | –
COc1ccc(C)cc1N1C(=O)[C@@H]2C[C@H]1CN2Cc1cccc(OC)c1O | -3.08% | –
CCCCN1C(=O)c2ccc(C(=O)Nc3ccc(S(=O)(=O)N(C)C)cc3)cc2C1=O | – | 20 µM (active)
CCCS(=O)(=O)c1ncc(Cl)c(C(=O)Nc2scc(-c3ccccc3)c2C(=O)OCC)n1 | – | 25.1 µM (active)
C/C=C(\C)C(=O)O[C@H]1CC(C)=C2C(=O)C=C(C)C2[C@@H]2OC(=O)[C@@](C)(OC(=O)C=C(C)C)C21 (stereo partly drawn) | -2.11% | –
NCCCNCCCCN(CCCN)/[N+]([O-])=N/O | -17.2% | –
COc1ccc(CCNc2cc(N3CCN(C(=O)c4ccccc4OC)CC3)ccc2[N+](=O)[O-])cc1OC | – | 8.91 µM (active)
CCc1ccc(-n2nnc(-c3nc(-c4ccccc4)no3)c2C)cc1 | 27.4% | –
Cc1cc(C)c2oc(C(=O)Nc3ccc(S(=O)(=O)N4CCCCCC4)cc3)cc(=O)c2c1 | -5.36% | –
CC1C(C)N(C(=O)CCl)c2ccccc2N1C(=O)CCl (stereo not drawn) | – | 3.55 µM (active)
COCCCNC(=O)c1ccc(NC(=O)c2nsc3ccccc23)cc1 | 22.2% | –
Cc1cc(C)cc(NS(=O)(=O)c2cc3c(cc2C)NC(=O)CO3)c1 | 131% | –
CCc1cnc2c(c1SCC(=O)c1ccccc1)c(=O)n(C)c(=O)n2C | -24.2% | –
CC(=O)c1ccc(NC(=O)CCc2nc(-c3ccc(C)cc3)no2)cc1 | -17.7% | –
CCC(C(=O)Nc1cccc(-c2nc3cccnc3s2)c1C)c1ccccc1 (stereo not drawn) | -3.42% | –

Compound | activity change, negative = inhibition | Potency
CCc1cc2c(NC3CCCC3)ncnc2s1 | – | 25.1 µM (active)
CC(C)CCOc1ccc(C(=O)C[N+]2(C)CCOCC2)cc1 | -1.69% | –
COc1ccc2[nH]cc(CCNc3ncnc4ccc(-c5ccc(C(=O)N(C)C)cc5)cc34)c2c1 | 13.8% | –
Cc1cccc(C(=O)OC(C)C(=O)NC2CCCc3ccccc32)c1O (stereo not drawn) | 18.9% | –
Cc1cc(C(=O)CSc2nc(N)cc(=O)[nH]2)c(C)n1CCc1ccc(Cl)cc1 | – | 22.4 µM (active)
CC(=O)OCC(=O)[C@@]1(O)CCC2C3CCC4=CC(=O)CC[C@@]4(C)[C@]3(F)C(O)C[C@]21C (stereo partly drawn) | 46.7% | –
O=C(c1ccco1)N1CCC2(CC1)CCN(c1ncccn1)CC2 | -28.1% | –
CCCCC/C=C\CC1OC1CCCCCCCC(=O)O (stereo not drawn) | -2.3% [at 0.463 µM] | –
CCc1nc2cc(C(=O)NCC3CCS(=O)(=O)C3)cc(NC(=O)c3ccccc3OC)c2n1C (stereo not drawn) | -9.72% | –
CCN1CCN(C(c2ccc(C)cc2)c2c(O)cc(C)n(Cc3ccco3)c2=O)CC1 (stereo not drawn) | -29.2% | –
Cn1c(=O)[nH]c(=O)c2c1nc(Br)n2CCCCSc1nc2ccccc2o1 | – | 35.5 µM (active)
CNc1cc(-c2c(C)noc2C)ncn1 | -0.693% | –
Cc1ccc(C)c(OCCC(=O)Nc2cccc(S(=O)(=O)N3CCCC3)c2)c1 | 13% | –
CCOc1ccc(C(=O)Nc2ccc3nc4c(c(Nc5ccccc5OC)c3c2)CCCC4)cc1 | -26% | –
Cc1cccc(NC(=O)c2nc(S(=O)(=O)Cc3ccccc3)ncc2Cl)c1 | – | 10 µM (active)
O=C(CSc1ccccc1F)NC1CCS(=O)(=O)C1 (stereo not drawn) | 2.56% | –
Cc1ccc2nc(COc3ccc(NC(=O)COc4ccccc4F)cc3)cc(=O)n2c1 | -8.25% | –
O=C(c1cccc(Cn2cccn2)c1)N1CCOc2c(cc(-c3csc4ccccc34)cc2OC2CCOC2)C1 (stereo not drawn) | -19% | –
COc1ccccc1CNc1nc(-c2c(C)noc2C)nc2ccccc12 | -10.6% | –
CCOC(=O)N1CCN(C(=O)C2CCCN(c3ncnc4c3sc3cccc(F)c34)C2)CC1 (stereo not drawn) | -18.5% | –
COCCn1c(=O)c(-c2cccc(F)c2)nc2cncnc21 | -3.82% | –
CCc1ccccc1N1CC(c2nc3ccccc3n2CCCCOc2ccccc2)CC1=O (stereo not drawn) | 0% | –
Cc1ccc2cccc(NC(=O)c3ccc(OC(C)C)cc3)c2n1 | 10% | –
